The results in this text go back to PubChem BioAssay (NCATS).

Inconclusive results are not listed. For part of these data: Entries with a potency or affinity are not part of this list. Active and inactive are the calls of the source.

For experiment [1] the following is noted: Ebola virus entry assay, blue channel (ratio component).
Experiment [2] is described as follows: High-throughput drug toxicity screening in the BPDCN cell line Gen2.2 (AID 1224824).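 Further: cells exposed to compounds for 48 h before reading.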 Particulars: Gen2.2 BPDCN cells; at 45.8 µM (top of the series) unless noted. In short, it runs like this:
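Gen2.2 cells, 500 per well in phenol red-free RPMI with 10% FBS, exposed to compounds 48 h at 37 C, 5% CO2; viability by CellTiter-Glo luminescence. Percent activity scaled to DMSO (100%) and 9.2 uM bortezomib final (0%).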

A short description of experiment [3]: High-throughput drug toxicity screening in the BPDCN cell line Cal-1 (AID 1224825). The conditions noted are these: Cal-1 BPDCN cell viability, qHTS; at 45.8 µM (top of the series) unless noted. Summed up:
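Percent activity derived from CellTiter-Glo luminescence, scaling DMSO to 100% and 9.2 uM final bortezomib to 0%. BPDCN Cal-1 cells (500/well, RPMI plus 10% FBS) incubated with compounds 48 hours at 37C before reading.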

The nature of experiment [4]: qHTS assay for measurement of the activity of small molecule inhibitors on Zika virus induced Caspase-3 activity in human iPSC derived neural progenitor cells (hNPCs) (AID 1224857; active means well fitted inhibition curve with a large enough effect; further: % of control where 0% means no effect; nearly all actives have a fitted effect of over 65% in size). The conditions noted are these: hNPCs ZIKV-induced caspase-3/7, Caspase-Glo luminescence, 6 h; series mostly up to 45.7 µM. Summed up: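 Quantitative HTS format: human iPSC neural progenitors, 1 h compound pretreatment, ZIKV 2 FFU/cell for 6 h at 37 C. Percent inhibition derived from luminescent caspase-3/7 signal between uninfected and infected controls.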
On the technique in general: Quantitative high-throughput screening tests each substance at several concentrations.

A short description of experiment [5]: qHTS assay for measurement of the activity of small molecule inhibitors on Zika virus induced Caspase-3 activity in human astrocytoma cells (AID 1224859; active means well fitted inhibition curve with a large enough effect;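 further: plate controls were ZIKV-infected untreated cells for no effect and uninfected cells for full effect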). Particulars: SNB-19 ZIKV-induced caspase-3/7, luminescence, 6 h; series mostly up to 45.7 µM. Summed up:
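Readout is luminescence from Caspase-Glo 3/7 added after a 6 h ZIKV infection (2 FFU/cell) of compound-pretreated (1 h) SNB-19 cells; data expressed as % inhibition versus uninfected and infected wells.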

A short description of experiment [6]: qHTS Screen of the MIPE 4.0 Collection Against Ewings Sarcoma (RDES) (AID 1259252; active means well fitted inhibition curve with a large enough effect;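 further: 100% = DMSO-treated cells and 0% = medium-only wells without cells; nearly all actives have a fitted effect of over 35% in size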). The conditions noted are these: RD-ES Ewing sarcoma viability, CellTiter-Glo, 48 h; series mostly up to 45.8 µM. In short, it runs like this: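 After a 4 h attachment period in RPMI/5% FBS, cells were pin-dosed with test compounds; DMSO served as negative and 9.2 uM bortezomib (final) as positive control. Luminescent CellTiter-Glo signal at 48 h defined viability.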

For experiment [7] the following is noted: Ebola virus entry cell assay, ratio channel.
Experiment [8] in a line: Immunotoxin (HA22) sensitization/mitigation study. Vehicle arm (PBS) (AID 1159510). Further: potency means the concentration at half of the fitted maximal effect. Particulars: cancer cells viability with PBS vehicle (HA22 study); series mostly up to 46.1 µM.
A short description of experiment [9]: Immunotoxin (SS1P) sensitization/mitigation study. Vehicle arm (DMEM) (AID 1159513). Further: potency means the concentration at half of the fitted maximal effect. The conditions noted are these: cell viability with vehicle (DMEM); series mostly up to 46.1 µM.

With `CN1C(=O)COc2c(C(=O)NC3CN4CCC3CC4)cc(Cl)cc21` (configuration not stated), the outcome in experiment [1], in [4] and in [5] was inactive. The cell viability, % of control (lower = more cytotoxic) in experiment [2] was 212%. In addition, the viability (% of control) in experiment [3] is 120%. Besides, in experiment [6], the Potency result was “inactive”.

As to `C[C@](N)(Cc1ccc(O)cc1)C(=O)O`, the result in experiment [1] and in [7] was inactive.

`CCN1CC(CCN2CCOCC2)C(c2ccccc2)(c2ccccc2)C1=O` (configuration not stated): the result in [1] and in experiment [7] was inactive.

With `CNCCCC12CCC(c3ccccc31)c1ccccc12`, in experiment [1], the result was inactive. Moreover, in experiment [7], the AC50 was 3.16 µM (active).

With `O=C(O)CCCc1ccc(N(CCCl)CCCl)cc1`, the outcome in experiment [1], in [7], in experiment [4] and in experiment [5] was inactive. Further, the cell viability, % of control (lower = more cytotoxic) in experiment [2] is 84.6%. The viability (% of control) in [3] turned out to be 11.8%.

With `CNNCc1ccc(C(=O)NC(C)C)cc1`, the outcome in experiment [1] and in [7] was inactive.

Take `C=CCC1([C@H](C)CCC)C(=O)NC(=O)NC1=O`: the result in experiment [1], in experiment [7], in experiment [4] and in experiment [5] was inactive.

On to `CCCc1nn(C)c2c(=O)[nH]c(-c3cc(S(=O)(=O)N4CCN(C)CC4)ccc3OCC)nc12`, for which, in experiment [1], the result was inactive. Besides, the Potency result in [8] and in [9] was “inactive” throughout.

For `O=C(O)/C=C\C(=O)O`, the result in experiment [1] and in experiment [4] was inactive.

For `C[N+](C)(C)CC(O)CC(=O)[O-]` (configuration not stated), the outcome in experiment [1] and in experiment [7] was inactive.

As for `CC[C@H]1OC(=O)[C@H](C)[C@@H](O[C@H]2C[C@@](C)(OC)[C@@H](O)[C@H](C)O2)C(C)[C@@H](O[C@@H]2O[C@H](C)C[C@H](N(C)C)[C@@H]2O)[C@](C)(OC)C[C@@H](C)C(=O)[C@H](C)[C@@H](O)[C@]1(C)O` (some centres not stated), the result in experiment [1] was inactive. For the same compound, in experiment [7], the half-maximal activity concentration (AC50) was 7.94 µM (active).

For the compound `CN=C(NC#N)NCCSCc1nc[nH]c1C`, the outcome in experiment [1] and in experiment [7] was inactive.

With `CN1[C@@H]2CC[C@H]1CC(OC(c1ccccc1)c1ccccc1)C2` (some centres not stated), the outcome in [1] was inactive. Also, the AC50 in experiment [7] was 3.55 µM (active).

With `O=C1CN(/N=C/c2ccc([N+](=O)[O-])o2)C(=O)N1`, the outcome in [1] and in experiment [7] was inactive.

Regarding `Clc1ccc2nsnc2c1NC1=NCCN1`, the result in experiment [1] and in [7] was inactive.

As to `CCn1cc(C(=O)O)c(=O)c2cc(F)c(N3CCNC(C)C3)c(F)c21` (configuration not stated), the outcome in [1] and in experiment [7] was inactive.

Take `Cc1nnc(SCC2=C(C(=O)O)N3C(=O)[C@@H](NC(=O)Cn4cnnn4)[C@H]3SC2)s1`: the outcome in experiment [1] and in experiment [7] was inactive.

With `C[C@]12CCC(=O)C=C1CC[C@@H]1[C@H]3CC[C@](C)(O)[C@@]3(C)CC[C@@H]12`, the result in experiment [1], in experiment [4] and in [5] was inactive. Also, in experiment [2], the cell viability, % of control (lower = more cytotoxic) was found to be 95.2% [at 92.2 µM]. In addition, the viability (% of control) in experiment [3] was determined as 93.9% [at 92.2 µM].

`Cn1nnc2c(C(N)=O)ncn2c1=O`: the outcome in experiment [1] and in experiment [7] was inactive.

For the compound `CCc1cc(C(N)=S)ccn1`, the outcome in experiment [1] and in [7] was inactive.

`CO[C@H]1C[C@@H]2CC[C@@H](C)[C@@](O)(O2)C(=O)C(=O)N2CCCC[C@@H]2C(=O)O[C@H]([C@@H](C)C[C@@H]2CC[C@H](O)[C@H](OC)C2)CC(=O)[C@H](C)C=C(C)[C@@H](O)[C@@H](OC)C(=O)[C@H](C)C[C@H](C)C=CC=CC=C1C`: the outcome in [1] and in [7] was inactive.

As for `COc1cccc2c1C(=O)c1c(O)c3c(c(O)c1C2=O)C[C@@](O)(C(C)=O)C[C@H]3O[C@H]1C[C@H](N)[C@H](O)[C@H](C)O1`, in [1], the outcome was inactive. Moreover, the AC50 in experiment [7] is 5.62 µM (active).

Regarding `CO[C@H]1C[C@@H]2CC[C@@H](C)[C@@](O)(O2)C(=O)C(=O)N2CCCC[C@@H]2C(=O)O[C@H]([C@H](C)C[C@@H]2CC[C@H](OCCO)[C@H](OC)C2)CC(=O)[C@H](C)C=C(C)[C@@H](O)[C@@H](OC)C(=O)[C@H](C)C[C@H](C)C=CC=CC=C1C`, in [1], the outcome was inactive. For the same compound, in experiment [7], the AC50 is 14.1 µM (active). In experiment [9], the Potency is 23.5 µM (active).

Take `NC(=O)c1cnccn1`: the result in experiment [1] and in experiment [7] was inactive.

With `CN1C(CSCC(F)(F)F)Nc2cc(Cl)c(S(N)(=O)=O)cc2S1(=O)=O` (configuration not stated), the outcome in [1] and in experiment [7] was inactive.

With `Nc1ncn([C@H]2C[C@H](O)[C@@H](CO)O2)c(=O)n1`, the outcome in experiment [1] and in experiment [7] was inactive.

Consider `C[C@@H]1O[C@@H](O[C@H]2CC[C@@]3(C)[C@H](CC[C@@H]4[C@H]3C[C@@H](O)[C@]3(C)[C@@H](C5=CC(=O)OC5)CC[C@]43O)C2)C[C@H](O)[C@@H]1O[C@H]1C[C@H](O)[C@H](O[C@H]2C[C@H](O)[C@@H](O)[C@@H](C)O2)[C@H](C)O1` (stereo in doubt), for which the outcome in experiment [1] was inactive. Further, the AC50 in [7] is 0.794 µM (active).

Take `C[C@]12CC[C@H]3[C@@H](CC[C@@]45O[C@H]4C(O)=C(C#N)C[C@]35C)[C@H]1CC[C@H]2O`: the outcome in experiment [1], in [4] and in experiment [5] was inactive. Besides, the cell viability, % of control (lower = more cytotoxic) in experiment [2] was 28.9%. Besides, the viability (% of control) in [3] amounted to 51.6%.

As to `S=P(N1CC1)(N1CC1)N1CC1`, the outcome in experiment [1] and in experiment [7] was inactive.

On to `NS(=O)(=O)c1cc(C2(O)NC(=O)c3ccccc32)ccc1Cl` (configuration not stated), for which the outcome in experiment [1] and in experiment [7] was inactive.

As to `COc1cc2c(Nc3ccc(Br)cc3F)ncnc2cc1OCC1CCN(C)CC1`, the outcome in experiment [1] was inactive. In addition, the Potency in experiment [8] is 20.9 µM (active).

As to `Cc1nnc(C(C)C)n1C1C[C@H]2CC[C@@H](C1)N2CC[C@H](NC(=O)C1CCC(F)(F)CC1)c1ccccc1` (some centres not stated), the result in [1] and in [7] was inactive.

For the compound `CC(C)c1cccc(C(C)C)c1O`, the result in experiment [1], in experiment [4] and in experiment [5] was inactive. In experiment [2], the cell viability, % of control (lower = more cytotoxic) was 123%. In addition, in [3], the viability (% of control) was found to be 113%. Also, the Potency result in experiment [6] was “inactive”.

Turning to `COc1cc(OC)c(OC)cc1C=O`, the result in experiment [1], in experiment [4] and in experiment [5] was inactive. Also, the cell viability, % of control (lower = more cytotoxic) in experiment [2] was found to be 98.9%. Also, the viability (% of control) in experiment [3] was determined as 98.8%.

In the case of `CCN[C@@H](C)Cc1ccccc1`, the result in [1], in [4] and in experiment [5] was inactive.

On to `Nc1ccc([As](=O)(O)O)cc1`, for which the result in experiment [1], in experiment [4] and in experiment [5] was inactive.

In the case of `CC(C)=CC1C(C(=O)OCN2C(=O)C3=C(CCCC3)C2=O)C1(C)C` (configuration not stated), the result in [1], in experiment [4] and in [5] was inactive.

In the case of `C=CCN1C[C@H](C)N([C@H](c2ccc(C(=O)N(CC)CC)cc2)c2cccc(OC)c2)C[C@H]1C`, the result in experiment [1], in experiment [4] and in experiment [5] was inactive.

Regarding `COP(=S)(OC)Oc1cc(Cl)c(Cl)cc1Cl`, the outcome in experiment [1], in experiment [4] and in experiment [5] was inactive.

For `C#CC(O)(C=CCl)CC` (configuration not stated), the outcome in [1], in [4] and in experiment [5] was inactive.

`Clc1ccccc1N1CCNCC1`: the outcome in experiment [1], in [4] and in [5] was inactive.

For the compound `CNCC(=O)c1ccc(O)c(O)c1`, the result in experiment [1], in experiment [4] and in experiment [5] was inactive.

In general, AC50 refers to the concentration giving half of the maximal activity seen.
